D1 antagonist: antagonists of human D1 dopamine receptor | AID 504652 | P21728 | HEK293 TREx D1 cells, calcium flux, dopamine EC80; hits give low values | activity change, negative = inhibition, % at 10 µM | 360,000 compounds, 3.2% hits; in the data active = activity change below about -30%; also: % is scaled to controls: 0 for no effect and ±100 for the full control effect
Target sequence (P21728 whole entry, looked up): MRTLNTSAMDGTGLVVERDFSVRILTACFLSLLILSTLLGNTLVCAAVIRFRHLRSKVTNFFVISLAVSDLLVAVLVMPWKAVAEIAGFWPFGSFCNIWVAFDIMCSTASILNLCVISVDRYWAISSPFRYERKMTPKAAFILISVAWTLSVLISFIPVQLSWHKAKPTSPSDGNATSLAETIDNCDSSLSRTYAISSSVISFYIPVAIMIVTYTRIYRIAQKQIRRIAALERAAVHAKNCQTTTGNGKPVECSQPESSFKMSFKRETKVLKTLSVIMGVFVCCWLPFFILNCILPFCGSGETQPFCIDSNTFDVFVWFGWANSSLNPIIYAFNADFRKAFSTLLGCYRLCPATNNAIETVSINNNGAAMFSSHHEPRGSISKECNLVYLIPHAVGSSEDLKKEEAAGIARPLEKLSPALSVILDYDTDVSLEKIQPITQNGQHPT
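Allosteric or orthosteric antagonism assessed as attenuation of the calcium response to EC80 dopamine, added 180 s after compound, in induced HEK293 Trex D1 cells loaded with no-wash calcium dye.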
TRHR PAM: allosterically enhances the human TRH receptor; P34981; TRHR cells, fluo-8 calcium fluorescence, EC20 TRH enhancement; enhancement, % at 2 µM; 360,000 compounds, 0.66% hits; in the data active = enhancement above about 30%; also: 0% is about no effect
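TRHR-expressing cells loaded with fluo-8 calcium dye were read kinetically (ex 480/em 530) during compound addition, then stimulated with an EC20 of TRH (10 nM final). Enhancement of the Gq-mediated intracellular calcium response was scored.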
D1 agonist: human D1 receptor agonism | activation, % at 2 µM | 360,000 compounds, 1% hits | AID 504660 | HEK293 T-REx D1 cells, calcium flux, agonist mode; also: 0% is about no effect
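Inducible HEK293 T-REx D1 cells, force-coupled to calcium signalling, were plated at 4000 cells/well with tetracycline and held overnight at 30 C. After no-wash calcium dye loading, compound-evoked calcium rise over 180 s flagged agonists.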
TRHR agonist: agonists of human TRH receptor; P34981; TRHR cells, calcium flux fluo-8, FDSS agonist mode; activation, % at 2 µM; 360,000 compounds, 0.18% hits; AID 493084; also: 0% is about no effect
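Agonist-mode FDSS calcium read (Ex 480/Em 530, 1 s cycles) in 1536-well TRHR cells with fluo-8 dye, after 10-cycle baseline and 23 nL compound addition; TRH at EC20 (10 nM final) added afterwards for the enhancer phase.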
GRP78 ERSR act: induces the endoplasmic reticulum stress response in human glioma cells; U87-MG GRP78 promoter luciferase reporter, 16 h; Potency, µM, inactives show at the top dose activation, most hits filed as activators; 420,000 compounds, 0.02% hits; AID 602332; active = well fitted activation curve with a large enough effect; also: potency is read from the fitted curve at half-maximal effect; series mostly up to about 76 µM; % of control where 0% means no effect; nearly all actives have a fitted effect of over 35% in size
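Stably transfected U87-MG human glioma cells carrying a GRP78-based luminescent sensor were seeded at 1000 cells/well, pin-dosed with compounds and incubated 16 h. Luciferase reagent was then added, and end-point luminescence was read after 10 min at room temperature.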
D1 PAM: human D1 dopamine receptor positive modulation; P21728; HEK293 TREx D1 cells, calcium flux, dopamine EC20 potentiation; potentiation, % at 10 µM; 360,000 compounds, 0.036% hits; AID 504651; in the data active = potentiation above about 30%; also: 0% is about no effect
Numbers without * were called inactive; / = no result shown. This is a sample that favours compounds with a hit; in the whole collection about 4% have one here. Rule as the data show it, unless noted: active = activation above about 30%; inactive = the rest.

SMILES	D1 antagonist	TRHR PAM	D1 agonist	TRHR agonist	GRP78 ERSR act	D1 PAM
NCCCCCc1cn([C@@H](CO)C(=O)NCCCCCCCCCCC(=O)N2CCNCC2)nn1	-32*	-4	3	1	0%	-4
CN(C)S(=O)(=O)c1cccc(NC(=O)c2cccc(S(=O)(=O)N3CCc4ccccc43)c2)c1	-57*	2	5	1	-2%	-5
Cc1cccc(N2CCN(C(=O)c3nn(C)c4c3CSc3ccccc3-4)CC2C)c1 (stereo not given)	-46*	0	1	0	-6%	-5
Cc1ccc(CN2CCOc3ccc(C(C)(O)COc4ccccc4)cc3C2)o1 (stereo not given)	/	/	/	/	-3%	/
Cc1cccc(NC(=O)CN2C(=O)N/C(=C/c3ccc(C)s3)C2=O)c1	-7	10	53*	14	6%	-5
COc1ccc(-n2c(C)cc(=O)[nH]c2=O)cc1	-4	-4	6	0	-3%	-1
COC(=O)CCCC(=O)N1CCCC(C(=O)c2ccc(-c3ccccc3)cc2)C1 (stereo not given)	-30*	3	4	-1	0%	-9
Cc1cc(OCCCn2ccnc2)cc(C)c1Cl	-31*	-7	8	0	-3%	-9
CC(Nc1ccccc1CO)C(=O)Nc1cccc(Cl)c1Cl (stereo not given)	-61*	23	1	0	1%	-5
Cn1c2cc(S(C)(=O)=O)sc2c2cnn(Cc3ccccc3F)c(=O)c21	-24	1	7	0	/	18
CC(C)Cn1c(C(C)NC(=O)Cc2ccccc2)nc2ccccc21 (stereo not given)	-6	-4	-3	-1	-2%	-1
Cc1ccc(NC(=O)CSc2ccc(-c3ccc4c(c3)OCO4)nn2)cc1F	-2	0	-1	1	4%	-4
Cn1cccc1/C=C1\CC(C(C)(C)C)C/C(=C\c2cccn2C)C1=O (stereo not given)	-8	9	123*	-3	-2%	2
CC(NCC(O)c1ccc([N+](=O)[O-])cc1)C12CC3CC(CC(C3)C1)C2 (stereo not given)	-4	-19	49*	-2	-6%	-7
CCC(C)(C)c1ccc(OCCCC[n+]2ccc(C)cc2)c(C(C)(C)CC)c1	-25	4	127*	-2	-14%	-8
CC(=O)Nc1ccc(C(=O)OCC(=O)c2ccc(S(=O)(=O)N3CCCCC3)cc2)cc1	1	1	5	0	-3%	1
CC(=O)N1CCSc2ccc(S(=O)(=O)NCc3ccc(F)cc3)cc21	-30*	3	7	0	-2%	-4
COCO[C@H]([C@@H](C)C=C(Br)Br)[C@@H](C)COCc1ccc(OC)cc1	/	/	/	/	-6%	/
COC(=O)Cn1c(CN2CCC(Cc3ccccc3)CC2)nc2c1c(=O)n(C)c(=O)n2C	-36*	-2	17	-1	-3%	-7
C[C@@H]1C[C@@H]2OC(=O)[C@]3(C)[C@H]2[C@@H](OC3(C)O)[C@]2(C)C(=O)C=C[C@H]12 (stereo not given in full)	-37*	0	5	-1	3%	-6
O=C(C1COc2ccccc2O1)N1CCN(S(=O)(=O)c2cc(F)ccc2F)CC1 (stereo not given)	-16	-2	1	0	-2%	2
O=c1[nH]c2c(=O)[nH]cnc2nc1-c1ccccc1	/	/	/	/	0%	/
Fc1ccc(Cn2c(-c3cccc(Br)c3)nc3ccccc32)cc1	/	1	19	1	-3%	-3
O=C(/C=C/Nc1cccc(F)c1)c1ccco1	2	1	0	0	0%	-4
O=C(Nc1c(Cl)cc([N+](=O)[O-])cc1Cl)c1cc(Cl)cc(Cl)c1O	/	/	/	/	15%	/
O=C(CCN1C(=O)S/C(=C\c2ccc(F)cc2)C1=O)Nc1ccc(C(=O)O)c(O)c1	2	-1	5	1	-2%	0
CCN(c1ccccc1)S(=O)(=O)c1ccc(Cl)c(C(=O)N2CCCC2)c1	4	-2	0	0	-3%	-7
CCN(CC)CCNC(=O)C(=O)Nc1ccc2c(c1)N(S(=O)(=O)c1cccs1)CCC2	21	10	11	0	-5%	-2

Source: PubChem (National Center for Advancing Translational Sciences (NCATS))
